High-throughput results (PubChem BioAssay)
Compounds with a hit are over-represented: about 31% of the library has one in this group of screens.
CYP2C19 activ – activators of human cytochrome P450 2C19. recombinant CYP2C19, luciferin-H EGE luminescence; hits give high values; 0 = fully inhibited enzyme, 1 = untreated enzyme. activation factor at 5 µM. 96,000 tested, under 10 active. AID 1025;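 active = activation factor of at least 2 at 5 µM in the primary screen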;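 also: 0 = wells with 2.5 mM tranylcypromine and 1 = vehicle-only wells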
CYP2C19 inhib – human CYP2C19 inhibition; hit rate 21% among 96,000; AID 778; inhibition, % at 5 µM; CYP2C19 Supersomes, luciferin-H EGE luminescence, 30 min;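 active = CYP2C19 inhibition above a set limit at 5 µM in the primary screen, cut at about 50% in these data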;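 also: plate controls were negative control wells for no effect and 2.5 mM tranylcypromine positive control for full effect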
CYP2C9 inhib – blocks human cytochrome P450 2C9 | AID 777 | hit rate 20% among 96,000 | P11712 | inhibition, % at 5 µM | CYP2C9 Supersomes, luciferin-H conversion, luminescence;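 active = blocking of liver enzyme CYP2C9 beyond about 50% at 5 µM, limit read from the data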
Target sequence (P11712 whole entry, looked up): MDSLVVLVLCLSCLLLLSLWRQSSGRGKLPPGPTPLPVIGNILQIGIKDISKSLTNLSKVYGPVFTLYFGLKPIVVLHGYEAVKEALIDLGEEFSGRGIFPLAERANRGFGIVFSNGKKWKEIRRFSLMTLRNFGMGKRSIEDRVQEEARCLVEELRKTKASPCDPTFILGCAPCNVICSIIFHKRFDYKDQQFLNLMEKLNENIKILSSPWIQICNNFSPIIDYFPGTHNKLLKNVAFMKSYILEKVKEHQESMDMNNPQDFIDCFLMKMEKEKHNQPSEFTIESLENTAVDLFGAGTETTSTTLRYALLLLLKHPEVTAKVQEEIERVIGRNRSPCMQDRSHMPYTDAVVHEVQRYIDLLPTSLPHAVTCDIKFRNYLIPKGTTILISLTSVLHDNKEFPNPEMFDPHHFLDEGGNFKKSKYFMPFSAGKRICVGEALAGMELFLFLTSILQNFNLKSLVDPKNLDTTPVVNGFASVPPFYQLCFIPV
CYP2C9 activ – activators of human CYP2C9; P11712; recombinant CYP2C9, luciferin-H conversion, luminescence; hits give high values; factor 1 = untreated enzyme, 0 = blocked; activation factor at 5 µM; hit rate 1.4% among 96,000; AID 1024;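 active = activation factor of 2 or more for CYP2C9 at a 5 µM dose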;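 also: 0 = sulfaphenazole-blocked wells and 1 = vehicle-only wells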
An asterisk follows results filed as active.

`COCCCn1c(-c2ccccc2Cl)n[nH]c1=S` gave CYP2C19 activ 0.6, CYP2C19 inhib 42, CYP2C9 inhib 0 and CYP2C9 activ 1.
CCCCn1c(-c2ccccc2)cnc1SCC(=O)NCCc1ccc(OC)c(OC)c1 was read as CYP2C19 activ 0, CYP2C19 inhib 96*, CYP2C9 inhib 90* and CYP2C9 activ 0.1.
`CC(C)C(NC(=O)OCc1ccccc1)C(=O)NCC(=O)OC(C)(C)C` (stereo not drawn) gave CYP2C19 activ 0.2, CYP2C19 inhib 83*, CYP2C9 inhib 14 and CYP2C9 activ 0.9.
Screening Nc1c(N2CCCCC2)c(=O)[nH]c(=O)n1-c1ccccc1 returned CYP2C19 activ 0.5, CYP2C19 inhib 55*, CYP2C9 inhib -4 and CYP2C9 activ 1.
For CNC(=O)N(c1ccccc1)c1ccccc1 the results were CYP2C19 activ 1, CYP2C19 inhib 4, CYP2C9 inhib 8 and CYP2C9 activ 0.9.
For CC1(C)Cc2c(C#N)c(SCCOc3ccccc3)nc(N3CCOCC3)c2CO1 the results were CYP2C19 activ 0.1, CYP2C19 inhib 89*, CYP2C9 inhib 99* and CYP2C9 activ 0.
Screening CCn1ncc(Br)c1C(=O)Nc1ccc(C(=O)OC(C)C)cc1 returned CYP2C19 activ 0.9, CYP2C19 inhib 7, CYP2C9 inhib 8 and CYP2C9 activ 0.9.
For CC1(C)Cc2ccccc2-c2nnc(SCc3ccc(C#N)cc3)n21 the results were CYP2C19 activ 0.6, CYP2C19 inhib 45, CYP2C9 inhib 36 and CYP2C9 activ 0.6.
`Cc1ccc2cc(C#N)c(NCCCNC(=O)C3CCCO3)nc2c1` (stereo not drawn) gave CYP2C19 activ 0.8, CYP2C19 inhib 22, CYP2C9 inhib 24 and CYP2C9 activ 0.8.
Screening CCc1ccc(C2=Nn3c(nnc3-c3cccs3)SC2)cc1 returned CYP2C19 activ 1.1, CYP2C19 inhib -8, CYP2C9 inhib -4 and CYP2C9 activ 1.
Screening Cn1c(SCc2ccc3c(c2)OCO3)nnc1-c1ccccc1 returned CYP2C19 activ 0, CYP2C19 inhib 98*, CYP2C9 inhib 50 and CYP2C9 activ 0.5.
For Cc1ccc(NC(=O)C2CC=CCC2C(=O)N2CCCCC2)cc1 (stereo not drawn) the results were CYP2C19 activ 0.6, CYP2C19 inhib 38, CYP2C9 inhib 29 and CYP2C9 activ 0.7.
For O=C(O)c1cc(-c2ccccc2Cl)n[nH]1 the results were CYP2C19 activ 1.1, CYP2C19 inhib -9, CYP2C9 inhib -9 and CYP2C9 activ 1.1.
For CN1CCN(C(=O)c2ccc(N(Cc3ccc(Cl)cc3)S(C)(=O)=O)cc2)CC1 the results were CYP2C19 activ 0.8, CYP2C19 inhib 24, CYP2C9 inhib 22 and CYP2C9 activ 0.8.
For COCCNC(=S)NC12CC3CC(CC(C3)C1)C2 the results were CYP2C19 activ 0.6, CYP2C19 inhib 40, CYP2C9 inhib -8 and CYP2C9 activ 1.1.
For CCOc1ccccc1C(=O)N1CCN=C1SCc1cccnc1 the results were CYP2C19 activ 0.4, CYP2C19 inhib 64*, CYP2C9 inhib 38 and CYP2C9 activ 0.6.
`COc1ccc(Cl)cc1NC(=O)Cn1c(=O)n2nc(C)nc2c2ccccc21` gave CYP2C19 activ 0.4, CYP2C19 inhib 59*, CYP2C9 inhib 34 and CYP2C9 activ 0.7.
For CCOC(=O)N1CCC(NC(=O)C2CCCN(C(=O)N3CCOc4ccccc43)C2)CC1 (stereo not drawn) the results were CYP2C19 activ 0.8, CYP2C19 inhib 16, CYP2C9 inhib 80* and CYP2C9 activ 0.2.
Screening CCOc1cc(C2C(C#N)=C(N)OC(C)=C2C(C)=O)cc(Br)c1O (stereo not drawn) returned CYP2C19 activ 0.5, CYP2C19 inhib 46, CYP2C9 inhib 90* and CYP2C9 activ 0.1.
COc1ccccc1-c1nc(C#N)c(N2CCN(c3ccccc3)CC2)o1 was read as CYP2C19 activ 0.2, CYP2C19 inhib 80*, CYP2C9 inhib 0 and CYP2C9 activ 1.
Screening O=C(OCc1ccccn1)c1ccc(COc2ccccc2Cl)o1 returned CYP2C19 activ 0.4, CYP2C19 inhib 61*, CYP2C9 inhib 26 and CYP2C9 activ 0.7.
Screening CCOC(=O)CSC1=C(C#N)C(c2ccc(C)cc2)C2=C(CCCC2=O)N1 (stereo not drawn) returned CYP2C19 activ 0.8, CYP2C19 inhib 21, CYP2C9 inhib 78* and CYP2C9 activ 0.2.
Screening Cc1ccc(NCc2nnc(SCc3ccc(C#N)cc3)n2Cc2ccco2)c(C)c1 returned CYP2C19 activ 0.1, CYP2C19 inhib 92*, CYP2C9 inhib 94* and CYP2C9 activ 0.1.
